# According to PMC7862700, “An all-to-all approach to the identification of sequence-specific readers for epigenetic DNA modifications on cytosine”:
# Tests used:
# Assay in all cases: DAPPL (digital affinity profiling via proximity ligation, sequencing); 10 mM Tris-HCl pH 7.5, 50 mM NaCl, 1 mM DTT, 4% glycerol, room temperature, 30 min; GST-TFs on glutathione beads, 16-mer random dsDNA library, 0.1% formaldehyde crosslink after washing; high values mean tight binding
# FLI1 = target: T1, FLI1 (Homo sapiens, UniProt Q01543 1-452); conditions: protein: recombinant; tags: N-terminal GST; dsDNA, one strand shown
# T1 sequence: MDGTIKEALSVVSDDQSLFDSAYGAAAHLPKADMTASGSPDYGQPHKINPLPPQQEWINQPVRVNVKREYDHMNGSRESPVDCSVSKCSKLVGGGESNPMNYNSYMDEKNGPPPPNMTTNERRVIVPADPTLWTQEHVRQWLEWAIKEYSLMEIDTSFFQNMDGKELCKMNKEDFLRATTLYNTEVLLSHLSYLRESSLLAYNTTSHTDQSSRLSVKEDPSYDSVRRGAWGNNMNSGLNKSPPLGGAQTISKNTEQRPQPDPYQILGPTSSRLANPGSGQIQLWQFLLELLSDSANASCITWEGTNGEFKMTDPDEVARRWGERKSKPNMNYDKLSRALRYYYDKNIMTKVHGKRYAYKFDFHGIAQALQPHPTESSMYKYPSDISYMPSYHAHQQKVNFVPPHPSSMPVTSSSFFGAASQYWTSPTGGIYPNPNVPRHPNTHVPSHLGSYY
# Outline: (§1)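 The binding signal reported is, for every hexamer, its read frequency for a factor over its read frequency for the tag-only sample. Reads came from pools of yeast-expressed, GST-fused human transcription factors on glutathione beads, barcoded with DNA and mixed with that sample, which were incubated with 200 nmole of a random double-stranded 16-mer DNA library in Tris/NaCl/DTT/glycerol buffer at room temperature for 30 min. After washing, the pools were crosslinked with 0.1% formaldehyde, proximity-ligated with BsaI/T4 ligase for 1 h at 37 °C, PCR-amplified and sequenced on an Illumina NextSeq500.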
# ELK1 = target: T2, ELK1 (Homo sapiens, UniProt P19419 1-428); conditions: protein: recombinant; tags: N-terminal GST; dsDNA, one strand shown
# T2 sequence: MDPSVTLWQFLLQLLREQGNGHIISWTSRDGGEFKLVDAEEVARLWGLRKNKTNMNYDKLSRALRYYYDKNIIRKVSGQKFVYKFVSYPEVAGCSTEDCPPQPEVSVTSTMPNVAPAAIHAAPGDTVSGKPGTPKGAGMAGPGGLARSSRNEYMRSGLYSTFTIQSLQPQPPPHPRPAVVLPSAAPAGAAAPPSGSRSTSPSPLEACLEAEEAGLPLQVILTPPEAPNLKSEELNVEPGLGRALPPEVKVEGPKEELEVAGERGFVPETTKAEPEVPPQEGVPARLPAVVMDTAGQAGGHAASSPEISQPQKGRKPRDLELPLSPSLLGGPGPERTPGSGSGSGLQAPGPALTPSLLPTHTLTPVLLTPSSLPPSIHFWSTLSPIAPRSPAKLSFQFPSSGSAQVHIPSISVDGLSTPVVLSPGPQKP
# Outline: as §1
# GABPA = target: T3, GABPA (Homo sapiens, UniProt Q06546 1-454); conditions: protein: recombinant; tags: N-terminal GST; dsDNA, one strand shown
# T3 sequence: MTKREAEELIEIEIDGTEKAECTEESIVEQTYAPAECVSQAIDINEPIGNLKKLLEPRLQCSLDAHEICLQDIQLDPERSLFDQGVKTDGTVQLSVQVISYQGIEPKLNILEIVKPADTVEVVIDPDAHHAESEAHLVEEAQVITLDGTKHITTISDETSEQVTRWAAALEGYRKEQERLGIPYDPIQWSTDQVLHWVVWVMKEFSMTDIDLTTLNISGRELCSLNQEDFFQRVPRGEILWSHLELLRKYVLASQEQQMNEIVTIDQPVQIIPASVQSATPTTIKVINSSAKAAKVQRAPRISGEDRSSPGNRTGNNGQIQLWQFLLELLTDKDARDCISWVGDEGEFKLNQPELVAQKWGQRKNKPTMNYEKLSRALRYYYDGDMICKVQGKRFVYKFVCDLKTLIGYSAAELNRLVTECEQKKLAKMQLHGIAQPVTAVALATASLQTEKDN
# Outline: as §1
# ERG = target: T4, ERG (Homo sapiens, UniProt P11308 1-479); conditions: protein: recombinant; tags: N-terminal GST; dsDNA, one strand shown
# T4 sequence: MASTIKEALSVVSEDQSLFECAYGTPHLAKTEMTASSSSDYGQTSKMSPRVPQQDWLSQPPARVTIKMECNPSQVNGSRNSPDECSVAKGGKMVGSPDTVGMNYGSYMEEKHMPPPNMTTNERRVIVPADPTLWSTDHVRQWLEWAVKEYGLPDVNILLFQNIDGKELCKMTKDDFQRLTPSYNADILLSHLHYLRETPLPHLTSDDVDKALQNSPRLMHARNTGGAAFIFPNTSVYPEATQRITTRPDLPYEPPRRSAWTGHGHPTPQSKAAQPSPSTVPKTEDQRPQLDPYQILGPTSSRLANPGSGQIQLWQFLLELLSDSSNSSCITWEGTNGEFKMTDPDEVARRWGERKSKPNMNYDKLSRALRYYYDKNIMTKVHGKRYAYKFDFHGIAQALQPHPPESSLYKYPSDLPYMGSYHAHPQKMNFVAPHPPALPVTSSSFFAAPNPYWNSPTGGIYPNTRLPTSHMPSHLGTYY
# Outline: as §1
# ELF1 = ELF1 (Homo sapiens, UniProt P32519 1-619); conditions: protein: recombinant; tags: N-terminal GST; dsDNA, one strand shown
# Outline: as §1
# EHF = target: T5, EHF (Homo sapiens, UniProt Q9NZC4 1-300); conditions: protein: recombinant; tags: N-terminal GST; dsDNA, one strand shown
# T5 sequence: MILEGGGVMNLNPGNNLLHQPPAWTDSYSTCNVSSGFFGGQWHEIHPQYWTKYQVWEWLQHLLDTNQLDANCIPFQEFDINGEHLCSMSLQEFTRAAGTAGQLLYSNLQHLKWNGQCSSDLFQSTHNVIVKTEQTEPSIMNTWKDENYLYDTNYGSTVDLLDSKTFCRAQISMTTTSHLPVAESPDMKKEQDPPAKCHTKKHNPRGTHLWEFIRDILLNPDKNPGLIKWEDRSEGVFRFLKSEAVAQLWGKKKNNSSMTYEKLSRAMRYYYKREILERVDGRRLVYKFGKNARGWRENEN
# Outline: as §1
# SPI1 = SPI1 (Homo sapiens, UniProt P17947 1-270); conditions: protein: recombinant; tags: N-terminal GST; dsDNA, one strand shown
# Outline: as §1
# SPIB = SPIB (Homo sapiens, UniProt Q01892 1-262); conditions: protein: recombinant; tags: N-terminal GST; dsDNA, one strand shown
# Outline: as §1
# ELK3 = target: T6, ELK3 (Homo sapiens, UniProt P41970 1-407); conditions: protein: recombinant; tags: N-terminal GST; dsDNA, one strand shown
# T6 sequence: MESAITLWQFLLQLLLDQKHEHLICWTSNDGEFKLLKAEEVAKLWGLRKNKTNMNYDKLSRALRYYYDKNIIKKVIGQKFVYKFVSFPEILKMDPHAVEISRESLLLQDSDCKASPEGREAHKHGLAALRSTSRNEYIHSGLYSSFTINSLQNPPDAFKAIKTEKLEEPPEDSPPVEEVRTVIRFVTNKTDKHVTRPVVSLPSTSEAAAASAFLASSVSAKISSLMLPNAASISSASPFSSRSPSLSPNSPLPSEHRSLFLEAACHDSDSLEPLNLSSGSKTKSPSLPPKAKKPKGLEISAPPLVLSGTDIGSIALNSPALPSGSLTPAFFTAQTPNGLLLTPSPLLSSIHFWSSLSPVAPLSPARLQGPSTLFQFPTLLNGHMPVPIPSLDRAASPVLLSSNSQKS
# Outline: as §1
# FEV = target: T7, FEV (Homo sapiens, UniProt Q99581 1-238); conditions: protein: recombinant; tags: N-terminal GST; dsDNA, one strand shown
# T7 sequence: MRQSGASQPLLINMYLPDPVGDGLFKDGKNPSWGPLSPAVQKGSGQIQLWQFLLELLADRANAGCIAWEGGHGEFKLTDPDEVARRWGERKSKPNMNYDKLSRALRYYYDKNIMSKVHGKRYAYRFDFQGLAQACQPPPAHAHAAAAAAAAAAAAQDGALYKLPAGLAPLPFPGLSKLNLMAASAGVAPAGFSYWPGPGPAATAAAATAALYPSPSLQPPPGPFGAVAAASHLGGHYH
# Outline: as §1
# ETV5 = ETV5 (Homo sapiens, UniProt P41161 1-510); conditions: protein: recombinant; tags: N-terminal GST; dsDNA, one strand shown
# Outline: as §1
# HSF1 = HSF1 (Homo sapiens, UniProt Q00613 1-529); conditions: protein: recombinant; tags: N-terminal GST; chain copies: 3; dsDNA, one strand shown
# Outline: as §1
# SPIC = target: T8, SPIC (Homo sapiens, UniProt Q8N5J4 1-248); conditions: protein: recombinant; tags: N-terminal GST; dsDNA, one strand shown
# T8 sequence: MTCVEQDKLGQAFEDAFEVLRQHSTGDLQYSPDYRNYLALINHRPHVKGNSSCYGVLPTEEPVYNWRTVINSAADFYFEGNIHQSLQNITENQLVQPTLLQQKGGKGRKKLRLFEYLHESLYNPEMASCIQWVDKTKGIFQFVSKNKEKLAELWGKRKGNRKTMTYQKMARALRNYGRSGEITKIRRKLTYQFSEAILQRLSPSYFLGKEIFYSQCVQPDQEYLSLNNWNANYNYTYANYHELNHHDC
# Outline: as §1
# ELF4 = ELF4 (Homo sapiens, UniProt Q99607 1-663); conditions: protein: recombinant; tags: N-terminal GST; dsDNA, one strand shown
# Outline: as §1
# ELK4 = target: T9, ELK4 (Homo sapiens, UniProt P28324-2 1-405); conditions: protein: recombinant; tags: N-terminal GST; dsDNA, one strand shown
# T9 sequence: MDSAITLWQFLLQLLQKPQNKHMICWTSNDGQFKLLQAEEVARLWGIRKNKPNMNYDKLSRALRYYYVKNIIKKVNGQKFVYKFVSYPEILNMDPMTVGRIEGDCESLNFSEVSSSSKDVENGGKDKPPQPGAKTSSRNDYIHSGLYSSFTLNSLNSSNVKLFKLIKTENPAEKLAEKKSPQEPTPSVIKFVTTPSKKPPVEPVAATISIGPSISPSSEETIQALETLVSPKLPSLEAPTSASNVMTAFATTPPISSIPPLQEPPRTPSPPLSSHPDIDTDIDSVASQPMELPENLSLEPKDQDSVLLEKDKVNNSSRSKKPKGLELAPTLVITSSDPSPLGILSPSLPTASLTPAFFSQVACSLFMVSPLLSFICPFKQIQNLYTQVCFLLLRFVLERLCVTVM
# Outline: as §1
# ETV2 = target: T10, ETV2 (Homo sapiens, UniProt O00321 1-342); conditions: protein: recombinant; tags: N-terminal GST; dsDNA, one strand shown
# T10 sequence: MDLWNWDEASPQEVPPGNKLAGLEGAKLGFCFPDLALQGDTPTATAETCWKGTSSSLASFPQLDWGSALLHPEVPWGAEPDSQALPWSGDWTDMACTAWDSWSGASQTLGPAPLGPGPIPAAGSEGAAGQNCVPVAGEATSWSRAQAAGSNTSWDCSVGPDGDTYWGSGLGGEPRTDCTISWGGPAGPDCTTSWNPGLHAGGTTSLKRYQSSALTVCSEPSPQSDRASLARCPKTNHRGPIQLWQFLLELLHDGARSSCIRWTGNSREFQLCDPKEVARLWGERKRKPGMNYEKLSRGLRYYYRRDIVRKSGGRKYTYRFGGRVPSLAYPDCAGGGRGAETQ
# Outline: as §1
# ELF3 = target: T11, ELF3 (Homo sapiens, UniProt P78545 1-371); conditions: protein: recombinant; tags: N-terminal GST; dsDNA, one strand shown
# T11 sequence: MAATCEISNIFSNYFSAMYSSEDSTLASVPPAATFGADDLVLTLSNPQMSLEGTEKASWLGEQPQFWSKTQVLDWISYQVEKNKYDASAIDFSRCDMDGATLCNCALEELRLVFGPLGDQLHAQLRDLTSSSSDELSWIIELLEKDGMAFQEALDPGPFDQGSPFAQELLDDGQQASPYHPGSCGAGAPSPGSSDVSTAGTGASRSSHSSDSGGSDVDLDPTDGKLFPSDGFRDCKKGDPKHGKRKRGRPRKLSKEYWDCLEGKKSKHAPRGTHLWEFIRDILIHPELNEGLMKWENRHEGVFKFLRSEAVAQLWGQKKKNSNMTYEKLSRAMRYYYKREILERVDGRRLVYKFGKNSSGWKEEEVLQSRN
# Outline: as §1
# ETV1 = ETV1 (Homo sapiens, UniProt P50549 1-477); conditions: protein: recombinant; tags: N-terminal GST; dsDNA, one strand shown
# Outline: as §1
# ETV1, sequence (P50549 whole entry): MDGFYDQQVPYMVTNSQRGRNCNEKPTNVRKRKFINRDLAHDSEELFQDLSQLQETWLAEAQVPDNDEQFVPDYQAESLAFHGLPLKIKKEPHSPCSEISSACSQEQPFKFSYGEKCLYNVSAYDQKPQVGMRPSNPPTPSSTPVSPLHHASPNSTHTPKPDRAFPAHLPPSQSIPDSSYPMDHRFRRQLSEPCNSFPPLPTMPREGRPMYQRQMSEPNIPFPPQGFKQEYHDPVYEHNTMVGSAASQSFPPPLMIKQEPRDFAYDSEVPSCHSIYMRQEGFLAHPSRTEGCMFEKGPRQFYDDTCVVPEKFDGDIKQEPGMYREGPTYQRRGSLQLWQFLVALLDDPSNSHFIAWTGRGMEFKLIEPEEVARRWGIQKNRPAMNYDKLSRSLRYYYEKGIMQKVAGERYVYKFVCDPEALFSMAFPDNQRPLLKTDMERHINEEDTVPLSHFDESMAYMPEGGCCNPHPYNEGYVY
# ELF1, sequence (P32519 whole entry): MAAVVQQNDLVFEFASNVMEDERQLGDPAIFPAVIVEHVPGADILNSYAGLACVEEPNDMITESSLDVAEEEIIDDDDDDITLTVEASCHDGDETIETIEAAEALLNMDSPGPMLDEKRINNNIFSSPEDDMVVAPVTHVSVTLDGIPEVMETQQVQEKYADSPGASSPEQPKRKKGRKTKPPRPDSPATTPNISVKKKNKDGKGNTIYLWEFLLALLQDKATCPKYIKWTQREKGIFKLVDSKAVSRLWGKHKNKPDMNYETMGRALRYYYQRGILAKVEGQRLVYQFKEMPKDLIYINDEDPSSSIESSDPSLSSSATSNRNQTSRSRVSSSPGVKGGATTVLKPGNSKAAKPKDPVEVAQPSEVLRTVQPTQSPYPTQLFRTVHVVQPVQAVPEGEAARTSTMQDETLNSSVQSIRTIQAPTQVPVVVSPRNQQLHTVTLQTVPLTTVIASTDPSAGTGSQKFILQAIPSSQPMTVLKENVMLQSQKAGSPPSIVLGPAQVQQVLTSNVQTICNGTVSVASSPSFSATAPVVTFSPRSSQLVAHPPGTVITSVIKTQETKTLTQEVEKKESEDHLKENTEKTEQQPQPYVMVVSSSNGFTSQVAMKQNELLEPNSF
# HSF1, sequence (Q00613 whole entry): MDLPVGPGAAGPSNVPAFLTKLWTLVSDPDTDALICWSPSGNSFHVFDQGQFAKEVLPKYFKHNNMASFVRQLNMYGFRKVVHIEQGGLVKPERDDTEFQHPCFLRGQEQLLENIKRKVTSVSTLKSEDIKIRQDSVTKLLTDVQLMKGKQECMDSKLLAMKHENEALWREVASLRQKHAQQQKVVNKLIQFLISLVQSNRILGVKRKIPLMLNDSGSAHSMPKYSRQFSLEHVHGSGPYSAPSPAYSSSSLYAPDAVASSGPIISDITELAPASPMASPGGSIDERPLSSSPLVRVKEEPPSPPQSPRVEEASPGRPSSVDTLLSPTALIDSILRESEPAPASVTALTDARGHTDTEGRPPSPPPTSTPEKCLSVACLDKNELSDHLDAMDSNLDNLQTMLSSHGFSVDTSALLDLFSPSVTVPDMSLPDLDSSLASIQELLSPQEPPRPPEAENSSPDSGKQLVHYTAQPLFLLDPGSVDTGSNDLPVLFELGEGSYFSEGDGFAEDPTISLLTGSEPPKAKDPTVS
# SPIB, sequence (Q01892 whole entry): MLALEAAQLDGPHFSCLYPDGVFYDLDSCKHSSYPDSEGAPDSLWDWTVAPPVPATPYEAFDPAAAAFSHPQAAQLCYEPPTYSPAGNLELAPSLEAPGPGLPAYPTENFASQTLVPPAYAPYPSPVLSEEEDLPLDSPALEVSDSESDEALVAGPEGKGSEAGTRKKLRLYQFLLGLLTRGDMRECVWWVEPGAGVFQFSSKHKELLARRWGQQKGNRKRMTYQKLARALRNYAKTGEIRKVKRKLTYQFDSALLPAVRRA
# ELF4, sequence (Q99607 whole entry): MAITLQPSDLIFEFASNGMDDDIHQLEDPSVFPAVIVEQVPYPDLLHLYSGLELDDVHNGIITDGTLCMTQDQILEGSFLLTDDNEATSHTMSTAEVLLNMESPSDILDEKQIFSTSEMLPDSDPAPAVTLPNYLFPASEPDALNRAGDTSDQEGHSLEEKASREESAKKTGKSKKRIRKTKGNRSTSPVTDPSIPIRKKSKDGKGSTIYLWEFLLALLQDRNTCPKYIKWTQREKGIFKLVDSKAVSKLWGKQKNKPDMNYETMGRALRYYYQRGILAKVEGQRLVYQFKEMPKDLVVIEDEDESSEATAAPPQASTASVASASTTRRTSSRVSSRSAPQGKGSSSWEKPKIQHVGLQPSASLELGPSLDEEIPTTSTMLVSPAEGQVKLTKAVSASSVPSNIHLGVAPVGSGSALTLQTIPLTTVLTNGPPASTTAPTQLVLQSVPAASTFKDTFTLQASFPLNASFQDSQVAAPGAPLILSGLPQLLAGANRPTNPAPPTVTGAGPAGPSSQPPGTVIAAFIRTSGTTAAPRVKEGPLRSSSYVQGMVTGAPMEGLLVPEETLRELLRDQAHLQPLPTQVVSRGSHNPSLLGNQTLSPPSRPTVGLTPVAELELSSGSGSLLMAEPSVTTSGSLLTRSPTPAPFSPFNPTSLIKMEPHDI
# ETV5, sequence (P41161 whole entry): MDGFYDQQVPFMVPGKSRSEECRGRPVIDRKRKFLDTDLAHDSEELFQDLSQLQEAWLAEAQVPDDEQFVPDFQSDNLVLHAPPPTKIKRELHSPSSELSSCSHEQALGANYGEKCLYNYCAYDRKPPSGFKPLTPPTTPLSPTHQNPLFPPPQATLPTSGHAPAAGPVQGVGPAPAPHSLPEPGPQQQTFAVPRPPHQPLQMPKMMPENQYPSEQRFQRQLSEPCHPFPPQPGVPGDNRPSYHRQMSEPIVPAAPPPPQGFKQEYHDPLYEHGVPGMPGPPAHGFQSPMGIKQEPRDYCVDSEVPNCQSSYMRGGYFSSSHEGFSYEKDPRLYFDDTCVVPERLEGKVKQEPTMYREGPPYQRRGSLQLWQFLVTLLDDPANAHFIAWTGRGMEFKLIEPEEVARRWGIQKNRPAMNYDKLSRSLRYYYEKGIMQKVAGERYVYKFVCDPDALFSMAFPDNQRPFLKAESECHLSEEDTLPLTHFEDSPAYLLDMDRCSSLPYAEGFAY
sequence,measurement,setting,value
CTTGAC,binding signal,FLI1,"1.17 fold enrichment (6-mer frequency, TF over GST control)"
same,binding signal,ELK1,"1.3 fold enrichment (6-mer frequency, TF over GST control)"
same,binding signal,GABPA,"1.3 fold enrichment (6-mer frequency, TF over GST control)"
same,binding signal,ERG,"1.2 fold enrichment (6-mer frequency, TF over GST control)"
same,binding signal,ELF1,"1.2 fold enrichment (6-mer frequency, TF over GST control)"
same,binding signal,EHF,"1.14 fold enrichment (6-mer frequency, TF over GST control)"
same,binding signal,SPI1,"1.18 fold enrichment (6-mer frequency, TF over GST control)"
same,binding signal,SPIB,"1.19 fold enrichment (6-mer frequency, TF over GST control)"
same,binding signal,ELK3,"1.23 fold enrichment (6-mer frequency, TF over GST control)"
same,binding signal,FEV,"1.18 fold enrichment (6-mer frequency, TF over GST control)"
same,binding signal,ETV5,"1.14 fold enrichment (6-mer frequency, TF over GST control)"
same,binding signal,HSF1,"1.02 fold enrichment (6-mer frequency, TF over GST control)"
same,binding signal,SPIC,"1.14 fold enrichment (6-mer frequency, TF over GST control)"
same,binding signal,ELF4,"1.27 fold enrichment (6-mer frequency, TF over GST control)"
same,binding signal,ELK4,"1.37 fold enrichment (6-mer frequency, TF over GST control)"
same,binding signal,ETV2,"1.33 fold enrichment (6-mer frequency, TF over GST control)"
same,binding signal,ELF3,"1.33 fold enrichment (6-mer frequency, TF over GST control)"
same,binding signal,ETV1,"1.33 fold enrichment (6-mer frequency, TF over GST control)"
